# Assay outcomes deposited in PubChem by National Center for Advancing Translational Sciences (NCATS).
# Most compounds without a hit are left out; they make up all but 3.1% or so of the library.
# S16 viability = S16 Schwann cell cytotoxicity; 43,000 compounds, 0.48% hits; AID 1508642; Potency, µM (series often up to 57.5 µM), for the others: top-dose activity change, negative = cytotoxicity, most hits filed as cytotoxic; S16 Pmp22-F2sN Schwann cells viability, CellTiter-Glo, 24 h; also: potency is read from the fitted curve at half-maximal effect; % is scaled to controls: 0 for no effect and ±100 for the full control effect; nearly all actives have a fitted effect of over 65% in size
#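 S16 Pmp22-F2sN Schwann cells (500-1,000/well) in phenol-red-free DMEM with 10% FBS received 23 nL compound by pin tool for 24 h at 37 °C. Viability was then read as CellTiter-Glo luminescence after 15 min at room temperature.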
# PMP22 txn = PMP22 gene transcription modulation; AID 1508649; Potency, µM (titrated, usually from 57.5 µM), inactives show at the top dose activity change, negative = inhibition, hits mostly inhibitors; 43,000 compounds, 2% hits; S16 Pmp22-F2sN Schwann cells (luciferase reporters placed in the Pmp22 gene), FLuc/NLuc coincidence luminescence, 24 h; active = clear falling dose curves in both reporters; inconclusive = both reporters move, but less clearly or upward; inactive = either reporter flat; the % is the NLuc reporter signal; also: potency is read from the fitted curve at half-maximal effect; % is scaled to controls: 0 for no effect and ±100 for the full control effect
#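 Luminescent read-out of sequential FLuc and NLuc signals from a reporter embedded in the Pmp22 3' UTR of S16 Schwann cells, taken after 24 h compound exposure at 37C; compounds reducing both signals score as inhibitors of expression.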
# pS6 MEF inh = reduces mTORC1 signaling in Tsc2 and p53 null MEF cells | Tsc2-/- p53-/- MEF, phospho-rpS6 immunofluorescence/PI, 24 h | Potency, µM (titrated, usually from 38.3 µM), for inactives: top-dose activity change, negative = inhibition, usual class: inhibitors | 44,000 compounds, 0.78% hits | AID 493208;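 also: potency is read from the fitted curve at half-maximal effect; plate controls were DMSO for no effect and rapamycin for full effect; nearly all actives have a fitted effect of over 50% in size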
#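 Readout is phospho-S6 Alexa 488 signal normalized to PI per well, reported as % active cells with thresholds set from rapamycin (7.5 nM) and DMSO controls. Cells: Tsc2-/-, p53-/- MEFs, 24 hrs compound at 37 C; PI cell number serves as viability.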
# p53null 32C kill = selectivity test: cytotoxicity in p53 null cells, permissive temperature; H1299-neo p53 null cells, ATP luminescence, 24 h, 32C; Potency, µM (titrated, usually from 46.1 µM), for inactives: at the top dose activity change, negative = cytotoxicity, usual class: cytotoxic; 55,000 compounds, 0.62% hits; AID 903;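 also: potency is read from the fitted curve at half-maximal effect; 0% = DMSO only and -100% = full killing by 100 µM tamoxifen; nearly all actives have a fitted effect of over 55% in size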
#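 We seeded p53-null H1299-neo cells, incubated them overnight at 37C, and added compounds across a range up to 46 uM. After 24 hours at 32C, ATP reagent was applied for 20 min at room temperature and luminescence recorded.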
# p53null 39C tox = kills p53 null cells at the nonpermissive temperature; Potency, µM (doses to about 46.1 µM), inactives show top-dose activity, negative = cell killing, most hits filed as cytotoxic; 55,000 compounds, 0.97% hits; AID 904; H1299 p53-null (neo) cells, 39C, ATPlite viability, 24 h;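 also: potency is read from the fitted curve at half-maximal effect; 0% = DMSO only and -100% = full killing by 100 µM tamoxifen; nearly all actives have a fitted effect of over 50% in size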
#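 ATP-luminescence viability readout (ATPlite, 20 min RT) after 24 hr compound treatment at 39C of H1299-neo or H1299-p53A138V cells; titration up to 46 uM; normalized to DMSO and 100 uM tamoxifen; Hill-fit AC50.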
# OvCa metastasis = inhibitors of ovarian cancer cell adhesion and invasion in omental model. SKOV3ip1-GFP adhesion/invasion on 3D omental model, fluorescence. Potency, µM (doses to about 45.8 µM), for the others: at the top dose activity change, negative = inhibition, hits mostly inhibitors. 46,000 compounds, 0.1% hits. AID 1963576;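 also: potency is read from the fitted curve at half-maximal effect; plate controls were DMSO wells for no effect and tomatine positive control wells for full effect; nearly all actives have a fitted effect of over 65% in size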
#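 A 3D layer of primary human omental fibroblasts, mesothelial cells, fibronectin and collagen I, grown 48 hr, received SKOV3ip1-GFP cells in serum-free medium plus compounds at 0.36-46 umol/L. After 2 hr RT and 16 hr 37 C, fixed adherent GFP cells were counted; normalized to DMSO and tomatine.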
# NLuc saturating = inhibits NanoLuc at saturating substrate, PMP22 counter-screen. shares compounds with PMP22 txn. Secreted NLuc enzyme (filtered S16 cell medium), Nano-Glo luminescence. Potency, µM (doses to about 57.5 µM), inactives show at the highest dose activity change, negative = inhibition, actives largely listed as inhibitors. 690 compounds, 4% hits; also: potency is read from the fitted curve at half-maximal effect; % is scaled to controls: 0 for no effect and ±100 for the full control effect
# NLuc Km counter = inhibits NanoLuc under Km conditions, PMP22 counter-screen | shares compounds with PMP22 txn | secreted NLuc enzyme, coelenterazine luminescence, Km conditions | Potency, µM (doses to about 57.5 µM), without a hit: at the top dose activity change, negative = inhibition, hits mostly inhibitors | 690 compounds, 5% hits | AID 1508639; also: potency is read from the fitted curve at half-maximal effect; % is scaled to controls: 0 for no effect and ±100 for the full control effect
# FLuc counter = inhibits firefly luciferase, PMP22 counter-screen; shares compounds with PMP22 txn; Potency, µM (doses to about 57.5 µM), inactives show at the top dose activity, negative = inhibition, most hits filed as inhibitors; 690 tested, under 10 active; purified P. pyralis FLuc, luminescence, 10 min; also: % of control where 0% means no effect
# Target sequence (P08659 whole entry, looked up): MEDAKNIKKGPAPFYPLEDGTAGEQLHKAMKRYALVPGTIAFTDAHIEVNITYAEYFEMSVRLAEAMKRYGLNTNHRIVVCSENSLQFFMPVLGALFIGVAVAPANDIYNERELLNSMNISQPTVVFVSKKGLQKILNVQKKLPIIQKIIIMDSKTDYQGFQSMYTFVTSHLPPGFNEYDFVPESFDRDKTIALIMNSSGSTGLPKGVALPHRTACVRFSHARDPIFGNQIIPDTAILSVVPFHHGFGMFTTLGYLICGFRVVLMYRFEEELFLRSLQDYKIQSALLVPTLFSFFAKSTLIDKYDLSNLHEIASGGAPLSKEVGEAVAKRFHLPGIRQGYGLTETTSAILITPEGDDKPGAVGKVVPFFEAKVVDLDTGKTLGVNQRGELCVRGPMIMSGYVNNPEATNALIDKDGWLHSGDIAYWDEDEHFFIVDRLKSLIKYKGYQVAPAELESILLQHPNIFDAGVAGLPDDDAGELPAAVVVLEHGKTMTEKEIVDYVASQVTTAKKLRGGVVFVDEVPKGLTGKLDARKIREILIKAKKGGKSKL
# S16 F2sN tox cnf = S16 Schwann cell cytotoxicity, confirmatory; shares compounds with PMP22 txn; S16 Schwann cells viability, CellTiter-Glo ATP luminescence, 24 h; Potency, µM (highest dose often 57.5 µM), for inactives: top-dose activity change, negative = viability loss, most hits filed as cytotoxic; 690 compounds, 7% hits; also: potency is read from the fitted curve at half-maximal effect; % is scaled to controls: 0 for no effect and ±100 for the full control effect
# PMP22 txn cnf = PMP22 transcription modulation, confirmatory | shares compounds with PMP22 txn | Potency, µM (highest dose often 57.5 µM), for inactives: at the highest dose activity change, negative = inhibition, actives largely listed as inhibitors | S16 Schwann cells Pmp22-F2sN, dual luciferase, 24 h | AID 1508646 | 690 compounds, 22% hits; active = clear falling dose curves in both reporters; inconclusive = both reporters move, but less clearly or upward; inactive = either reporter flat; the % is the FLuc reporter signal; also: potency is read from the fitted curve at half-maximal effect
# The depositor's hits bear a star; i = inactive; ? = inconclusive; . = no result given. Unless noted, calls follow the shape of the dose curve; as a rule, active = well fitted curve in the direction sought with a large enough effect; inconclusive = small, poorly fitted or top-dose-only effect, or another doubt; inactive = no such curve, though single readings can be large; an effect the other way counts as inactive or inconclusive.
SMILES,S16 viability,PMP22 txn,pS6 MEF inh,p53null 32C kill,p53null 39C tox,OvCa metastasis,NLuc saturating,NLuc Km counter,FLuc counter,S16 F2sN tox cnf,PMP22 txn cnf
O=C(Nc1c(Cl)cncc1Cl)c1ccc(OC(F)F)c(OCC2CC2)c1,.,.,.,.,.,37.5%,.,.,.,.,.
Cc1cccc(NC(=O)C2CCCN(c3nnc(-n4c(C)ccc4C)s3)C2)c1C (configuration not stated),-1.8%,16µM*,-3.1%,-0.1%,1.1%,-21.2%,?,-6.5%,-2.8%,0.9%,?
CCn1c(CC2C(=O)N(C)c3ccc(Br)cc32)nc2ccccc2c1=O (configuration not stated),-20.6%,?,?,-0.2%,?,i,.,.,.,.,.
CCOC(=O)[C@H]1O[C@H]1C(=O)N[C@@H](CC(C)C)C(=O)NCCC(C)C,.,.,.,.,.,0.9%,.,.,.,.,.
O=C(NCCCN1CCN(c2ccccc2)CC1)c1ccc2nc(CCc3ccccc3)oc2c1,?,18.9µM*,0.1%,2.5%,-0.5%,?,-15.0%,-5.5%,-5.7%,-26.4%,?
COc1ccc(-c2c(C)nn3c(N4CCN(c5ccccc5)CC4)cc(C)nc23)cc1OC,-12.7%,17µM*,-12.5%,-0.1%,16.2%,-0.3%,?,?,-4.1%,-16.0%,?
COc1ccc(Cl)cc1NC(=O)CSc1nc2ccccc2nc1N1CCCCC1,8.4%,12.7µM*,-1.5%,-6.9%,-9.0%,3.8%,-8.7%,8.9%,-3.8%,-9.3%,-33.4%
CC=CC(=O)N(CC)c1ccccc1C,.,.,.,.,.,5.4%,.,.,.,.,.
CCOc1ccc(CN2CCc3nc(N4CCN(c5ccccc5OC)CC4)ncc3C2)cc1OC,-8.4%,17µM*,0.0%,9.4%,19.7%,-2.3%,-2.4%,-0.4%,-1.2%,-11.2%,-41.3%
COc1cccc(CNC(=O)c2cc3c(=O)n(C)c4ccccc4c3n2C)c1,13.8%,12.7µM*,2.1%,-4.4%,-25.9%,-13.3%,-9.0%,-2.4%,4.7%,-14.1%,?
CSc1ccc(CCNC(=O)c2c(C)nn(-c3ccc(F)cc3)c2-n2cccc2)cc1,-13.5%,15.2µM*,0.0%,32.2%,92.5%,5.7%,-13.4%,3.5%,-11.8%,-15.5%,?
COc1ccc(C)cc1NC(=O)Cn1c(=O)cc(C)c2c(C)nn(C)c21,-13.1%,7.61µM*,-2.8%,0.4%,-12.0%,1.1%,-3.5%,0.1%,1.1%,-13.9%,?
Cn1cc(-c2cnn3c(N)c(Br)c([C@H]4CCCNC4)nc23)cn1,.,.,.,.,.,17.9%,.,.,.,.,.
CC(C)c1ccc(C2=CC(c3cccc(Cl)c3)n3ncnc3N2)cc1 (configuration not stated),?,?,-0.9%,8.1%,6.6%,-17.3%,.,.,.,.,.
CC(C)OC(=O)OCOP(=O)(CO[C@H](C)Cn1cnc2c(N)ncnc21)OCOC(=O)OC(C)C,.,.,.,.,.,11.3%,.,.,.,.,.
CCOC(=O)c1cc2c(=O)n3ccccc3nc2n(C(C)C)c1=NC(=O)c1c(-c2c(F)cccc2Cl)noc1C,?,10.6µM*,-1.1%,12.2%,33.3%,5.0%,?,-15.9%,2.6%,18.2%,?
Cc1cccc(NC(=O)Cn2c(=O)c3cccn3c3ccccc32)c1C,-2.1%,?,?,-11.8%,86.3%,-0.1%,-2.4%,3.0%,2.0%,14.6%,-26.0%
COc1ccc(C)cc1NC(=O)c1nnn(CC(=O)Nc2c(C)cccc2C)c1N,0.7%,9.15µM*,-4.7%,8.7%,-8.6%,-8.1%,0.7%,5.0%,1.0%,?,?
COc1cc(NC(=O)CSc2c3c(nc4ccccc24)CCC3)cc(OC)c1OC,29.5%,?,?,-0.1%,3.0%,-9.9%,.,.,.,.,.
COc1cc2nccc(Oc3ccc(NC(=O)C4(C(=O)Nc5ccc(F)cc5)CC4)cc3)c2cc1OC,.,.,.,.,.,-5.8%,.,.,.,.,.
CC(C)(C)c1nc2c3cc[nH]c(=O)c3c3cc(F)ccc3c2[nH]1,.,.,.,.,.,4.8%,.,.,.,.,.
CCOC(=O)c1ccc(NS(=O)(=O)c2cc(Br)cc3c2N(C(C)=O)C(C)C3)cc1 (configuration not stated),-0.4%,?,0.7%,8.5%,22.3%,i,.,.,.,.,.
CCN(Cc1ccccc1)C(=O)Cn1c(=O)n(-c2ccccc2)c(=O)c2c1c1cc(C)ccc1n2C,?,17.9µM*,2.9%,-20.4%,?,2.5%,-6.2%,1.4%,4.3%,18.5%,?
CC(Sc1nc2ccccc2n1C)C(=O)NC(c1ccccc1)c1ccccc1 (configuration not stated),.,.,.,0.3%,-12.5%,.,.,.,.,.,.
O=C(CSc1nc2cc(C(=O)NC3CCCC3)ccc2c(=O)n1CC1CCCO1)c1cccc(Cl)c1 (configuration not stated),28.2µM*,14.1µM*,0.0%,7.2%,0.0%,i,-18.9%,-5.2%,-5.9%,-7.0%,?
